Measured values reported in PubChem BioAssay (EPA / NIEHS).
Results filed as inconclusive are left out. Calls of active or inactive are those of the source. How the source made its calls: active means hit-call score of the fitted dose curve at least 0.9, where 1 is the maximum; inconclusive means response in the unintended direction; inactive means score below 0.9.

Test system: not listed separately
Test: TOX21_p53_BLA_p2_viability: Viability Assessment in the Tox21 HCT-116 p53 Agonism Beta-lactamase Assay, Phase 2 (AID 2283591);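 further: actives lower the ATP signal meaning cytotoxicity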
Outline: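 HCT116 p53-bla cells, 4000/well, dosed after 5 h plating (217-fold dilution of DMSO stocks) and incubated 16 h at 37C. Viability taken as cellular ATP by CellTiter-Glo luminescence after 30 min RT; signal loss marks cytotoxicity.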
For `CC(=O)Nc1cccc(C)c1`, the outcome was “inactive”.
In the case of `CNCCCN1c2ccccc2CCc2ccccc21`, the outcome is reported as “inactive”.
In the case of `CN1C(CCl)Nc2cc(Cl)c(S(N)(=O)=O)cc2S1(=O)=O` (stereo unspecified), the outcome is reported as “inactive”.
With `C[C@]12CCC(=O)C=C1CC[C@@H]1[C@@H]2[C@@H](O)C[C@@]2(C)[C@H]1CC[C@]2(O)C(=O)COC(=O)CCC(=O)O` the outcome was “inactive”.
For `CC(=O)N(CC(C)C(=O)O)c1c(I)cc(I)c(N)c1I` (stereo unspecified), the outcome was “inactive”.
For `O=C1c2c(O)cccc2C([C@@H]2O[C@H](CO)[C@@H](O)[C@H](O)[C@H]2O)c2cc(CO)cc(O)c21` (stereo partly specified), the outcome was “inactive”.
With `CCCNCC(O)COc1ccccc1C(=O)CCc1ccccc1` (stereo unspecified) the outcome was “inactive”.
With `Cc1ccc(C(C)NC(=O)[C@@H](NC(=O)OC(C)C)C(C)C)cc1` (stereo partly specified) the outcome was “inactive”.
In the case of `O=C(O)c1ccc(CO)o1`, the outcome is reported as “inactive”.
For `COc1ccccc1OCCNCC(O)COc1cccc2[nH]c3ccccc3c12` (stereo unspecified), the outcome was “inactive”.
For `CCC(C)(C)C(=O)O`, the outcome was “inactive”.
In the case of `O=C(CCC1CCN(Cc2ccccc2)CC1)c1ccc2c(c1)NCCCC2`, the outcome is reported as “inactive”.
In the case of `Nc1ccc2c3c(cccc13)-c1ccccc1-2`, the outcome is reported as “inactive”.
With `NS(=O)(=O)c1cc2c(cc1Cl)NC(CSCc1ccccc1)=NS2(=O)=O` the outcome was “inactive”.
With `NC(=S)Nc1cccc2ccccc12` the outcome was “inactive”.
For `O=C(CCCCCCCCC#CI)Oc1ccccc1`, the outcome was “inactive”.
With `O=P(O)(O)C(O)(Cc1cnc2ccccn12)P(=O)(O)O` the outcome was “inactive”.
In the case of `Nc1nc2c(ncn2CCC(CO)CO)c(=O)[nH]1`, the outcome is reported as “inactive”.
In the case of `O=C(O)c1cc2ccccc2c(Cc2c(O)c(C(=O)O)cc3ccccc23)c1O`, the outcome is reported as “inactive”.

Test system: not listed separately
Test: TOX21_p53_BLA_p4_viability: Viability Assessment in the Tox21 HCT-116 p53 Agonism Beta-lactamase Assay, Phase 4 (AID 2283597);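 further: hits lower the luminescence signal meaning cytotoxicity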
Outline: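 ATP content by CellTiter-Glo luminescence, 30 min RT, read after the beta-lactamase ratio step. Cells: HCT116, 4000/well, compound added after 5 h, exposure 16 h at 37C. Signal loss = reduced viability.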
With `NC(=O)c1ccncc1` the outcome was “inactive”.
With `CCOC(=O)NCCC[Si](OCC)(OCC)OCC` the outcome was “inactive”.
In the case of `CC(=O)N=c1sc(S(N)(=O)=O)nn1C`, the outcome is reported as “inactive”.
With `O=C1NC2CCCCN2C12CCN(CCCN1c3ccccc3CCc3ccc(Cl)cc31)CC2` (stereo unspecified) the AC50 was 43 µM (active).
For `O=c1[nH]cnc2ccccc12`, the outcome was “inactive”.
For `CC(C)(C)C(=O)Oc1ccc(S(=O)(=O)Nc2ccccc2C(=O)NCC(=O)O)cc1`, the outcome was “inactive”.
With `O=[N+]([O-])c1ccc2[nH]ncc2c1` the outcome was “inactive”.
For `CC(=O)CC(c1ccc([N+](=O)[O-])cc1)c1c(O)c2ccccc2oc1=O` (stereo unspecified), the outcome was “inactive”.
In the case of `OC1OC[C@@H](O)[C@H](O)[C@@H]1O` (stereo partly specified), the outcome is reported as “inactive”.
In the case of `Cc1onc(-c2ccccc2)c1C(=O)N[C@@H]1C(=O)N2[C@@H]1SC(C)(C)[C@@H]2C(=O)O`, the outcome is reported as “inactive”.
In the case of `CC(C)=CCC/C(C)=C/CC/C(C)=C/CCC(=O)OC/C=C(\C)CCC=C(C)C`, the outcome is reported as “inactive”.
For `Cn1ccc2cc3c(cc21)CCN3C(=O)Nc1cccnc1`, the outcome was “inactive”.
With `O=C1c2ccccc2CN2C(=O)c3ccccc3CN12` the outcome was “inactive”.
In the case of `Cc1cccc(Nc2ccncc2S(=O)(=O)NC(=O)NC(C)C)c1`, the outcome is reported as “inactive”.
For `CCOC(=O)OCC/C(SC(=O)OCC)=C(\C)N(C=O)Cc1cnc(C)nc1N`, the outcome was “inactive”.
With `c1ccc(COCc2ccccc2)cc1` the outcome was “inactive”.
With `O=C(CN1CCN(Cc2ccc3c(c2)OCO3)CC1)N1c2ccccc2Sc2ccccc21` the outcome was “inactive”.
For `CC(=O)Nc1cccc(C)c1`, the outcome was “inactive”.
For `CNCCCN1c2ccccc2CCc2ccccc21`, the outcome was “inactive”.
With `CN1C(CCl)Nc2cc(Cl)c(S(N)(=O)=O)cc2S1(=O)=O` (stereo unspecified) the outcome was “inactive”.
With `C[C@]12CCC(=O)C=C1CC[C@@H]1[C@@H]2[C@@H](O)C[C@@]2(C)[C@H]1CC[C@]2(O)C(=O)COC(=O)CCC(=O)O` the outcome was “inactive”.
For `CC(=O)N(CC(C)C(=O)O)c1c(I)cc(I)c(N)c1I` (stereo unspecified), the outcome was “inactive”.
In the case of `O=C1c2c(O)cccc2C([C@@H]2O[C@H](CO)[C@@H](O)[C@H](O)[C@H]2O)c2cc(CO)cc(O)c21` (stereo partly specified), the outcome is reported as “inactive”.
For `CCCNCC(O)COc1ccccc1C(=O)CCc1ccccc1` (stereo unspecified), the outcome was “inactive”.
For `Cc1ccc(C(C)NC(=O)[C@@H](NC(=O)OC(C)C)C(C)C)cc1` (stereo partly specified), the outcome was “inactive”.
With `O=C(O)c1ccc(CO)o1` the outcome was “inactive”.
In the case of `COc1ccccc1OCCNCC(O)COc1cccc2[nH]c3ccccc3c12` (stereo unspecified), the AC50 is reported as 36.8 µM (active).
In the case of `CCC(C)(C)C(=O)O`, the outcome is reported as “inactive”.
With `O=C(CCC1CCN(Cc2ccccc2)CC1)c1ccc2c(c1)NCCCC2` the outcome was “inactive”.
For `Nc1ccc2c3c(cccc13)-c1ccccc1-2`, the outcome was “inactive”.
With `NC(=S)Nc1cccc2ccccc12` the outcome was “inactive”.
In the case of `O=C(CCCCCCCCC#CI)Oc1ccccc1`, the outcome is reported as “inactive”.
With `Nc1nc2c(ncn2CCC(CO)CO)c(=O)[nH]1` the outcome was “inactive”.
For `O=C(O)c1cc2ccccc2c(Cc2c(O)c(C(=O)O)cc3ccccc23)c1O`, the outcome was “inactive”.

Target: Cellular tumor antigen p53 (Homo sapiens) (UniProt P04637)
Sequence (P04637 whole entry, looked up): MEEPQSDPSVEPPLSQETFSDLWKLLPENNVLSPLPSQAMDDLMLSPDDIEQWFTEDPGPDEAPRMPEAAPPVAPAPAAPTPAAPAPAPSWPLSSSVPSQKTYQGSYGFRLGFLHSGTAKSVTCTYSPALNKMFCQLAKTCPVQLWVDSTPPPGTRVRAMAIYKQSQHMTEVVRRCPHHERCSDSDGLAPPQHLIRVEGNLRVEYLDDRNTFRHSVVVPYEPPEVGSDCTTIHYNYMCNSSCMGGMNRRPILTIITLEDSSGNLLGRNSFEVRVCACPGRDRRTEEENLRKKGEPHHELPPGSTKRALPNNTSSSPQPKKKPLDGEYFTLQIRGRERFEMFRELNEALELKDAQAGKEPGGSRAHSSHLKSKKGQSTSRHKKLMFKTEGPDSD
Test: TOX21_p53_BLA_p5_ratio: Tox21 HCT-116 p53 Agonism Beta-lactamase Assay, Ratio, Phase 5 (AID 2283599)
Outline: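 HCT-116 p53-bla cells (4000/well) plated 5 h, dosed with compound (217-fold DMSO dilution) for 16 h at 37 C; CCF4-AM substrate 2 h at room temperature. Activity is the 460/530 nm emission ratio (405 nm excitation), fitted in gain-of-signal direction versus DMSO.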
With `O=C1C=CCCC1` the outcome was “inactive”.
For `NC(=O)c1ccncc1`, the outcome was “inactive”.
With `CC(=O)N=c1sc(S(N)(=O)=O)nn1C` the outcome was “inactive”.
With `O=c1[nH]cnc2ccccc12` the outcome was “inactive”.
For `O=[N+]([O-])c1ccc2[nH]ncc2c1`, the outcome was “inactive”.
In the case of `CC(=O)CC(c1ccc([N+](=O)[O-])cc1)c1c(O)c2ccccc2oc1=O` (stereo unspecified), the outcome is reported as “inactive”.
For `Cn1ccc2cc3c(cc21)CCN3C(=O)Nc1cccnc1`, the outcome was “inactive”.
For `CS(=O)(=O)c1ccc([C@@H](O)[C@@H](CF)NC(=O)C(Cl)Cl)cc1`, the outcome was “inactive”.
In the case of `O=C1c2ccccc2CN2C(=O)c3ccccc3CN12`, the outcome is reported as “inactive”.
For `Cc1cccc(Nc2ccncc2S(=O)(=O)NC(=O)NC(C)C)c1`, the outcome was “inactive”.
In the case of `Nc1c(NC/C=C\COc2cc(CN3CCCCC3)ccn2)c(=O)c1=O`, the outcome is reported as “inactive”.
For `c1ccc(COCc2ccccc2)cc1`, the outcome was “inactive”.
In the case of `O=C(CN1CCN(Cc2ccc3c(c2)OCO3)CC1)N1c2ccccc2Sc2ccccc21`, the outcome is reported as “inactive”.
In the case of `CN1C(CCl)Nc2cc(Cl)c(S(N)(=O)=O)cc2S1(=O)=O` (stereo unspecified), the outcome is reported as “inactive”.
For `CC(=O)N(CC(C)C(=O)O)c1c(I)cc(I)c(N)c1I` (stereo unspecified), the outcome was “inactive”.
In the case of `O=C1c2c(O)cccc2C([C@@H]2O[C@H](CO)[C@@H](O)[C@H](O)[C@H]2O)c2cc(CO)cc(O)c21` (stereo partly specified), the outcome is reported as “inactive”.
For `Cc1ccc(C(C)NC(=O)[C@@H](NC(=O)OC(C)C)C(C)C)cc1` (stereo partly specified), the outcome was “inactive”.
In the case of `COc1ccccc1OCCNCC(O)COc1cccc2[nH]c3ccccc3c12` (stereo unspecified), the outcome is reported as “inactive”.
With `O=C(CCC1CCN(Cc2ccccc2)CC1)c1ccc2c(c1)NCCCC2` the outcome was “inactive”.
With `NS(=O)(=O)c1cc2c(cc1Cl)NC(CSCc1ccccc1)=NS2(=O)=O` the outcome was “inactive”.
For `NC(=S)Nc1cccc2ccccc12`, the outcome was “inactive”.
In the case of `O=P(O)(O)C(O)(Cc1cnc2ccccn12)P(=O)(O)O`, the outcome is reported as “inactive”.
With `O=C(O)c1cc2ccccc2c(Cc2c(O)c(C(=O)O)cc3ccccc23)c1O` the outcome was “inactive”.
